Assay outcomes (PubChem BioAssay)
The list is not random: actives were taken first. Their share in the collection is about 1.9%.
USP2a inh: blocks human ubiquitin-specific protease USP2a | O75604 | USP2 core, Ub-CHOP2 coupled fluorogenic reporter, 485/531 | Potency, µM (highest dose often 38.3 µM), for the others: at the top dose activity change, negative = inhibition, usual class: inhibitors | 330,000 compounds, 0.01% hits;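 also: potency is read from the fitted curve at half-maximal effect; plate controls were DMSO wells for no effect and full inhibition by NEM control for full effect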
Target sequence (O75604 whole entry, looked up): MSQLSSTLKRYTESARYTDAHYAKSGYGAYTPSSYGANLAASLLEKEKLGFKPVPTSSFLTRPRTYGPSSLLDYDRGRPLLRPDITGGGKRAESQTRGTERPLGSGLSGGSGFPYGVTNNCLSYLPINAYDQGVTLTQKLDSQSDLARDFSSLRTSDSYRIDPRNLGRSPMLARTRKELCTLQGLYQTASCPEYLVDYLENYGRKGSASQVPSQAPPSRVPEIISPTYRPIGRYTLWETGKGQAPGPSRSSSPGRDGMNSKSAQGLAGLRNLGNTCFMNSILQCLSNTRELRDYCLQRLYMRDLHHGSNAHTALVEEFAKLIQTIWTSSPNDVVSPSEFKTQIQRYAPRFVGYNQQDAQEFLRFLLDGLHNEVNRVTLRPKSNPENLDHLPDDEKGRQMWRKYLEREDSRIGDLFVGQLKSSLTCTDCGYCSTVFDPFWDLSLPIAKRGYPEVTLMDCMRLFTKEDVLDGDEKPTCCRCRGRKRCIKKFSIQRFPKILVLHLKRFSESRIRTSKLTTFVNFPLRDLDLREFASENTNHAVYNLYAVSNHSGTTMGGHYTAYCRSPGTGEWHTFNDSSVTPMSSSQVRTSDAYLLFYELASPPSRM
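Cell-free coupled assay: 10nM USP2 core preincubated 30min RT with compound in Tris-HCl pH 8.0/CaCl2/CHAPS buffer, then 25nM Ub-CHOP2 and 25nM reporter substrate; fluorescence (Ex 485/Em 531) read after 60min RT, normalized to NEM inhibition, concentration-response curves fitted.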
IL2 activator: IL-2 activation. IL-2 activation reporter assay, cell-based qHTS; stimulated with anti-CD3/CD4/CD28 beads; in transgenic mouse T cells. activation, % (series mostly up to about 46 µM). 360,000 compounds, 0.065% hits. AID 652025; in the data active = activation above about 50%; inconclusive = mostly about 30% to 49%; also: 0% is about no effect
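Unstimulated transgenic mouse T cells; 60-min compound exposure; bead-based TCR/CD4/CD28 stimulation; 18 h culture, 37 degrees C; dual fluorescence (EGFP, DsRed) plate cytometry.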
ClpP mod: qHTS Assay for Activators of ClpP; purified B. subtilis ClpP, FRET peptide cleavage, 20 min; Potency, µM (titrated, usually from 57.5 µM), inactives show at the top dose activity change, negative = active; 340,000 compounds, 1.9% hits; AID 651965, 2013; active = well fitted falling curve with a large enough effect; inconclusive = small, poorly fitted or top-dose-only effect; inactive = no such curve, though single readings can be large or run the other way; also: potency is read from the fitted curve at half-maximal effect; the source files actives as falling curves though it sought activators and does not explain the sign; nearly all actives have a fitted effect of over 65% in size
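Buffer: 100 mM Tris/HCl pH8, 100 mM KCl, 0.05% low protease BSA, 2.5% glycerol, 0.01% Tween-20. ClpP 10 microg/mL final; 20 min RT; delta FRET normalized to ADEP and DMSO controls.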
Pin1 inh: inhibitors of human Pin1; Q13526; Pin1 FP peptide displacement, HiFluor488, 10 min; Potency, µM (doses to about 115 µM), for the others: at the top dose activity, negative = inhibition, most hits filed as inhibitors; 390,000 compounds, 0.009% hits; active = well fitted inhibition curve with a large enough effect in the polarisation, with a control signal flat, not every such curve was filed as active; inconclusive = small, poorly fitted or top-dose-only effect, or effect the other way, or a change in a side signal; inactive = no such curve, though single readings can be large or run the other way; the % refers to the polarisation; also: potency is read from the fitted curve at half-maximal effect; % is scaled to controls: 0 for no effect and ±100 for the full control effect
Integrin act MD: activators of alpha7 integrin expression for muscular dystrophy | alpha7betagal myoblasts, beta-gal FDG fluorescence, 48 h | Potency, µM (series often up to 38.3 µM), inactives show at the highest dose activation, hits mostly activators | 350,000 compounds, 0.064% hits | AID 624291;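 also: potency is read from the fitted curve at half-maximal effect; 100% = response of the positive control SU9516; nearly all actives have a fitted effect of over 60% in size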
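alpha7betagal+/- myoblasts (passage 13, 250/well) treated 48 h at 37C with compounds at 1:260 dilution of DMSO stock. Lysed, then beta-galactosidase activity read as FDG fluorescence (ex 480/em 540) after 30 min, with pre-read for autofluorescence.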
PKM2 act: increases activity of human pyruvate kinase M2. 260,000 compounds, 0.34% hits. Potency, µM (doses to about 57.5 µM), without a hit: top-dose activation, hits mostly activators. P14618. AID 1631. purified PKM2, Kinase-Glo ATP luminescence, activation; response scale: 0% is enzyme alone, no compound; also: potency is read from the fitted curve at half-maximal effect; % is scaled to controls: 0 for no effect and ±100 for the full control effect; nearly all actives have a fitted effect of over 55% in size
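Purified hPK-M2 (>95%) run at intermediate activity with 0.1 mM ADP and 0.5 mM PEP in 50 mM imidazole pH 7.2, KCl, MgCl2; 1 h room temperature. ATP formed read by Kinase-Glo luminescence; normalized to uninhibited and no-enzyme controls.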
* = called active by the depositor; u = inconclusive; x = no result given; [ ] = dose if it differs, or a comment. Unless noted, calls follow the shape of the dose curve; as a rule, active = well fitted curve in the direction sought with a large enough effect; inconclusive = small, poorly fitted or top-dose-only effect, or another doubt; inactive = no such curve, though single readings can be large; an effect the other way counts as inactive or inconclusive.

SMILES | USP2a inh | IL2 activator | ClpP mod | Pin1 inh | Integrin act MD | PKM2 act
COc1ccc(-c2cc(-c3cccs3)nc(OC)c2C#N)cc1OC | -3% | -1 | 32µM* | -1% | -34% | 0%
Cc1ccc2ncnc(-c3ccccc3)c2c1 | 0% | -2 | -1% | -4% | -40% | x
Cc1ccc(CC(=O)Nc2c(C(=O)N3CCN(c4ccccc4F)CC3)oc3ccccc23)cc1 | x | x | -7% | 2% | x | x
CCOc1ccc(N2C(=O)c3[nH]nc(-c4ccc(OC)cc4)c3C2c2cccs2)cc1 (stereo not given) | x | x | -10% | 27% | x | x
CNc1cc(C(=O)O)nc2ccccc12 | x | x | -5% | x | x | x
O=C(/C=C/c1ccc2c(c1)OCO2)NCCCN1CCOCC1 | 1% | 0 | 16µM* | 0% | 20% | 0%
Cc1ccc(C(=O)CSc2nccn2-c2ccccc2)cc1 | 4% | 2 | 28µM* | -3% | -20% | 11%
COc1ccc(-c2nc3c(c4c2C[C@H](c2ccccc2)OC4)CN(C(=O)c2cc(I)ccc2F)CC3)c(C)c1 | x | x | x | x | x | 4%[11.5 µM]
CCn1c(=O)sc2cc(NS(=O)(=O)c3ccc(C)cc3)ccc21 | x | x | -1% | 0% | x | x
Cn1c(C(=O)NCc2cccs2)cc2oc3ccccc3c21 | 2% | -1 | 32µM* | u | -3% | 2%
S=C(NCCCc1cnc[nH]1)NCCCN(Cc1ccc(Cl)cc1)c1ccc(-c2ccccc2)cn1 | x | x | u | -1% | x | x
CCOC(=O)CSc1ccc(-c2nc3cc(C)c(C)cc3[nH]2)cn1 | 0% | -3 | 32µM* | -1% | 19% | -6%
Clc1ccccc1C1CC(c2ccccc2)=Nc2ccccc2N1 (stereo not given) | 2% | 77* | x | u | u | -6%
CCCOC(=O)CSc1nc(N)c(C#N)c(-c2ccco2)c1C#N | x | 1 | 25µM* | 7% | 6% | x
O=S(=O)(N1CCN(c2nc(-c3cccs3)nc3ccccc23)CC1)C(F)(F)F | x | x | 4% | 5% | x | x
CCOC(=O)C1CCN(C(=O)CSCc2nc(-c3ccc(OCC)cc3)oc2C)CC1 | 1% | 3 | 28µM* | 1% | -36% | -1%
CCOc1ccc(CN2CCNC(=O)C2CC(=O)NCc2csc(C)n2)cc1 (stereo not given) | -1% | -1 | 28µM* | -12% | -30% | 0%
O=C1CCCC2=C1C1(CCCC1)N=C(Nc1nc3cc(Br)ccc3o1)N2 | x | x | x | 5% | x | x
CN(C)c1ccc(/C=C/c2sc3ccccc3[n+]2Cc2ccccc2)cc1 | x | x | 3% | x | x | x
Cc1cc2c(cc1C)N[C@]1(C[C@H]3CCCC(=O)N4CC[C@@H](C1)[C@@H]34)C(=Nc1ccccc1C)N2 | x | x | -2% | x | x | x
Cc1ccc(NC(=O)CN2C(=O)N/C(=C/c3ccc(C)o3)C2=O)cc1 | 5% | 0 | -1% | u | 5% | 26%
Cc1nn(C2CC(O)C(O)C(CO)O2)c(=O)[nH]c1=O (stereo not given) | x | 0 | 28µM* | 4% | 18% | x
O=C(CSc1cccc2cccnc12)NCc1ccco1 | -1% | -1 | 25µM* | 0% | -18% | u
O=C1C2C(c3ccccc3)CC=CC2C(c2cccc([N+](=O)[O-])c2)N1Cc1ccccc1 (stereo not given) | x | x | x | 5% | x | x
Clc1cccc(-c2cc3nc4c(c(N5CCOCC5)n3n2)CCCC4)c1 | 0% | 0 | 32µM* | u | u | -1%
SMILES | USP2a inh | IL2 activator | ClpP mod | Pin1 inh | Integrin act MD | PKM2 act
CCOc1ccc(OCCC(=O)NNC(=O)c2ccncc2)cc1 | 4% | 0 | 7.9µM* | -1% | -2% | x
CN(C)c1oc(-c2ccc(COc3ccccc3)o2)nc1C#N | x | x | 32µM* | 10% | x | x
CN(C(=O)c1ccno1)c1nnc(-c2ccccn2)s1 | 0% | 2 | -23% | 17% | -5% | -2%
Cc1cc2c(cc1S(=O)(=O)NCc1ccc(F)cc1)n(C)c(=O)c(=O)n2C | x | x | -13% | 15% | x | x
CCCCC1OC23CCCCC2C(C#N)(C(=N)O3)C1(C#N)C#N (stereo not given) | 9% | 1 | u | u | 0% | 2%
COc1ccc(Cn2ccc3nc(C)c(C(=O)Nc4ccc(OC(F)(F)F)cc4)cc3c2=O)cc1 | x | x | 25µM* | 5% | x | x
Cc1nn(S(=O)(=O)c2cccs2)c(C)c1Sc1ccc([N+](=O)[O-])cc1 | -5% | -2 | 1% | -2% | 5% | 3%
COc1ccc(Cl)cc1N(C)c1nc(N2CCN(S(=O)(=O)c3ccc(C)cc3)CC2)c2ccccc2n1 | x | x | 4% | x | x | x
CCN(CCC#N)c1ccc(/C=C/c2ccnc3ccccc23)cc1 | x | x | -1% | x | x | x
COc1cc(-c2nc(Cn3nnc(C(=O)Nc4ccccc4)c3C)c(C)o2)cc(OC)c1OC | x | x | 28µM* | -3% | x | x
COc1ccc(-c2ccc(-c3noc(C)n3)c(OC)n2)cc1 | -3% | -1 | 14µM* | -2% | 15%[7.66 µM] | 6%
CC(C)OCCCn1c(=N)c(C(N)=S)cc2c(=O)n3ccccc3nc21 | 3% | 0 | 14µM* | u | -8% | 0%
Cc1cc(N2CCN(c3ccc(F)cc3)CC2)n2cnnc2n1 | x | x | 2% | -6% | x | x
